Compound activity: PubChem BioAssay, several laboratories
TWEAK-Fn14 inh – inhibitors of TWEAK-Fn14 signaling, primary screen, luciferase reporter cells, uHTS; TWEAK-stimulated Fn14 reporter cells, luciferase luminescence, 8 h; inhibition, % at 10 µM; actives 2% (n = 360,000); AID 1159606, 2016; in the data active = inhibition above about 50%
LGR2 inh – inhibitors of bursicon-induced LGR2 CRE-luciferase signal, primary screen, cell-based, HEK293, CRE-luciferase reporter, bursicon stimulation; inhibition, % at 9.99 µM; bursicon-stimulated, 4 h; actives 0.35% (n = 380,000); Drosophila bursicon receptor LGR2 (rickets);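 active = drop in luminescence signal, shown as inhibition above about 50% in the replicate tests, limit read from the data, passing the limit was not always enough; inconclusive = probably only some replicates passing the limit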;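 note: agonist challenge used bursicon conditioned medium at about half maximal strength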
EWS-Fli block – EWS/Fli-driven NR0B1 reporter inhibitors, primary screen, A673 cells, NR0B1 luciferase, luminescence, MLPCN library; viability-normalised; inhibition, % at 12.6 µM; actives 0.67% (n = 350,000);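 active = mean inhibition of at least 50% after viability correction, with every replicate also passing that limit; inconclusive = mean reaches 50% but only one of two replicates passes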;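 note: firefly luciferase signal divided by Alamar Blue viability fluorescence both relative to DMSO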
PAX8 inh HTS – inhibitors of PAX8-driven TPO luciferase reporter, primary screen, RMG-I cells, single concentration; actives 1.2% (n = 360,000); inhibition, % at 12.6 µM; AID 652154, 2013; SteadyGlo, 24 h;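 active = mean replicate inhibition at least 60% with every replicate also reaching 60%; inconclusive = only one of the two criteria is met; inactive = mean below 60% and not all replicates reaching 60%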;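 note: luciferase light reporting Pax8 driven TPO promoter activity; plate controls were median of neutral control wells for no effect and mitoxantrone controls for full effect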
TROY signal inh – inhibitors of TROY-driven NF-kB signaling, primary screen, Q293 LMP1-TROYcd cells, NF-kB luciferase, uHTS. Q293 LMP1-TROYcd NF-kB luciferase reporter, 4 h. AID 1347056, 2019. actives 0.98% (n = 360,000). inhibition, % at 10 µM;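 active = compounds whose plate-normalised and pattern-corrected inhibition of the luciferase reporter signal at the single screening dose is 50% or more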
LMP1 NFkB inh – EBV LMP1-driven NF-kappaB luciferase reporter inhibitors, primary screen, cell-based, luminescence, single point; AID 504558, 2011; inhibition, % at 12.5 µM; LMP1-induced NF-kappaB luciferase reporter cells; actives 0.69% (n = 350,000); in the data active = inhibition above about 41%; inconclusive = no clear call, values can overlap the other calls;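 note: 0% = neutral control wells and 100% = reference inhibitor control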
Active calls of the source: *; ? = inconclusive; . = no result shown. Sampled rows, rich in hits. Any-hit rate of the full collection: about 3.2%.

SMILES | TWEAK-Fn14 inh | LGR2 inh | EWS-Fli block | PAX8 inh HTS | TROY signal inh | LMP1 NFkB inh
O=C(Nc1ccc2c(c1)[C@H]1C[C@@H](CC(=O)N3CCOCC3)O[C@H](CO)[C@H]1O2)C1CCC1 | . | 11.6 | -0.2 | 4.7 | . | .
CC(C)(C)c1nn(-c2ccccc2)c2[nH]c(=O)c(CNc3ccc4c(c3)OCCO4)cc12 | 96.2* | 17.9 | . | . | 82.3* | 26.6
COc1ccc(CN(C)C[C@@H]2Oc3ccc(NS(=O)(=O)c4cccs4)cc3CC(=O)N([C@@H](C)CO)C[C@H]2C)cc1 | . | 8.1 | -6.9 | -8.1 | . | .
C[C@H]1CN([C@@H](C)CO)C(=O)c2cccc(NC(=O)Nc3ccc4c(c3)OCO4)c2O[C@H]1CN(C)C | . | 3.4 | 1.4 | -24.2 | . | .
Cc1[nH]n(-c2ccc(Br)cc2)c(=O)c1/C=N/NC(=O)c1ccccc1 | 32.7 | -5.7 | -36.8 | 11.3 | 1.6 | 46.6*
CCCCCc1cc(=O)oc2c(C(CCN3CCCCC3)c3cc(OC)c(OC)c(OC)c3)c(OC)cc(OC)c12 (stereo not given) | -45.7 | . | ? | 78.6* | 12.5 | 5.8
C[C@H]1CN([C@@H](C)CO)C(=O)c2cccc(NC(=O)C3CCCCC3)c2O[C@@H]1CN(C)S(=O)(=O)c1cn(C)cn1 | . | -13.9 | -2.4 | 2.7 | . | .
CC[C@@H](C(=O)[C@@H](C)[C@@H](O)[C@H](C)CCc1ccc(C)c(O)c1C(=O)O)[C@H]1O[C@](CC)([C@H]2CC[C@](O)(CC)[C@H](C)O2)C[C@@H]1C | 85.8* | 70.5* | 26.2 | 103.8* | 76.4* | -7.3
CCCS(=O)(=O)N1CCCC(C(=O)NC2CCCC(C)C2C)C1 (stereo not given) | -11.5 | . | . | . | 5.0 | 59.5*
N#C[C@@H]1[C@@H](c2ccccc2-c2ccccc2)[C@@H](CO)N1C(=O)NC1CCCCC1 | . | 1.8 | -8.9 | . | . | .
CCCC(=O)Nc1ccc2c(c1)C(=O)N(C)[C@H]1CC[C@@H](CC(=O)NCCOC)O[C@@H]1CO2 | . | -2.4 | 0.8 | -2.6 | . | .
CC(NC(=S)N1CCN(c2ccccc2)CC1)c1ccccc1 (stereo not given) | 64.8* | ? | 0.4 | -6.3 | 7.9 | -6.0
CCCN1C[C@@H](C)[C@H](OC)CN(C)C(=O)c2cc(NS(=O)(=O)c3ccccc3)ccc2OC[C@H]1C | . | 32.0 | 12.9 | 7.9 | . | .
O=C1C2Sc3[nH]c(=O)sc3C(c3ccccc3)C2C(=O)N1c1ccccc1 (stereo not given) | 89.0* | -8.9 | . | . | -6.0 | -3.4
Cc1cc(C(=O)Nc2cccc3c2O[C@H](CN(C)Cc2ccc(Oc4ccccc4)cc2)[C@@H](C)CN([C@H](C)CO)C3=O)n(C)n1 | . | 5.2 | -17.2 | 75.6* | . | .
COC(=O)[C@@]1(C)[C@H]2C(=O)N(Cc3ccccc3)C(=O)[C@H]2[C@H]2CN=C(SCc3ccc(Cl)cc3)N21 | 6.1 | -2.2 | 10.6 | 9.0 | 13.4 | 69.9*
Cc1cccc(C)c1NS(=O)(=O)c1ccc(-c2cnc(C3CC3)o2)cc1 | 39.9 | -3.9 | . | 92.3* | 46.1 | 12.1
Cc1cc(C(C)(C)C)cc(C)c1Cn1c2[n+](c3ccc(C(F)(F)F)cc31)CCCCC2 | 35.6 | -8.6 | 40.3 | 90.5* | 39.0 | 0.2
CCCCOc1ccc(C)cc1CN(CCO)CCO | -17.8 | . | . | . | -6.2 | -0.1
C[C@H](CO)N1C[C@H](C)[C@@H](CN(C)C(=O)Nc2cccc3ccccc23)Oc2ccc(N(C)C)cc2C1=O | . | 2.9 | 0.6 | 26.1 | . | .
C[C@H](O)C#Cc1ccc2c(c1)O[C@H](CN(C)C(=O)Cc1ccccn1)[C@@H](C)CN([C@H](C)CO)S2(=O)=O | . | -2.0 | -7.0 | . | . | .
COc1ccc(C=CC(=O)c2ccc([N+](=O)[O-])cc2)cc1 | -38.6 | -4.5 | -8.6 | -20.2 | -94.1 | 7.0
COc1ccc(-n2c(C)cc(C(=O)CCl)c2C)cc1 | 4.5 | 11.2 | 60.7* | 1.0 | 11.4 | 22.4
C[C@H](CO)N1C[C@H](C)[C@H](CN(C)C(=O)Cc2ccccc2)Oc2ncc(-c3ccccc3)cc2C1=O | . | -0.6 | -8.8 | . | . | .
O=C(Nc1cc(Cl)ccc1O)c1snnc1-c1ccccc1 | 8.8 | . | . | 14.7 | 54.6* | 12.9
CC1(C)CC(=O)C/C(=N/Nc2nc3ccccc3s2)C1 | 69.3* | 3.2 | 9.3 | -7.5 | 63.4* | -14.4
COc1ccccc1NC(=O)N1[C@@H]2CNC[C@H]1C2c1ccc(-c2ccccc2OC)cc1 (stereo not given in full) | . | 13.3 | . | . | . | .
N=c1oc2ccccc2cc1C(=O)Nc1ccccc1 | 78.2* | 18.8 | 29.2 | -68.5 | -72.4 | 10.3
Cc1cc(C(=O)CSc2nnc(-c3ccco3)o2)c(C)n1CC1COc2ccccc2O1 (stereo not given) | 85.5* | . | . | . | . | 3.7
